# In all, about 8,300 sequences were measured (“log2 fold change of degron read counts, EGFP-low vs EGFP+ sorted cells (limma voom), compound-induced degradation”: median about -1.1, highest 2% from about 3.2 on). This is one part of a sample in which the highest values are shown more often than they occur.
# T1: CRBN, Q96SW2
# T1 chain: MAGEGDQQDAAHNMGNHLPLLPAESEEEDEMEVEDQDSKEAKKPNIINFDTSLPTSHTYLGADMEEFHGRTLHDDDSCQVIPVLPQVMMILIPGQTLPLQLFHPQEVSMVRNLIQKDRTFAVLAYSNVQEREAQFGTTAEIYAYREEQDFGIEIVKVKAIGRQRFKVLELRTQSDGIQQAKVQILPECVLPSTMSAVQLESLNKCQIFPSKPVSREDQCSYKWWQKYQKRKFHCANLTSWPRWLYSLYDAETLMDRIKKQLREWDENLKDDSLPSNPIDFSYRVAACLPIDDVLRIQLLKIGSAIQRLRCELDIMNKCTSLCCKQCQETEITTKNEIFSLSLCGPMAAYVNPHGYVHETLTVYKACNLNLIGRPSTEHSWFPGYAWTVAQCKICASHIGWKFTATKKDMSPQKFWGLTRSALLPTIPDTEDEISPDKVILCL
# Molecular target: T1, CRBN, Q96SW2
# Assay: log2 fold change of degron read counts, EGFP-low vs EGFP+ sorted cells (limma voom), compound-induced degradation; higher = more compound-induced degradation of the degron-EGFP fusion; degrons are variants of IKZF1/3 zinc finger 2; compound dose not given here
# Conditions: Jurkat, 18 h
# [1] = compound: compound 19 (5-tert-butyl-thalidomide)
# [2] = compound: compound 22 (5-morpholino-thalidomide)
# [3] = compound: compound 33 (diphenyl IMiD analogue)
# 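Further: pooled lentiviral library of zinc finger degron-EGFP fusions in mCherry-positive Jurkat cells, FACS-sorted after compound exposure, with degron abundance counted by next-generation sequencing.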
Sequence,log2 fold change of degron read counts [1],log2 fold change of degron read counts [2],log2 fold change of degron read counts [3],log2 fold change of degron read counts (compound: thalidomide)
"LMCPICGFICTQKGNLLRHIKL [46L_47M_49P_50I_52G_53F_54I_55C_67L_, Q9UKT9]",-0.334,0.292,2.06,1.27
"LRCNQCGFGCTQKGNLLRHIKL [46L_47R_49N_50Q_52G_53F_54G_55C_67L_, Q9UKT9]",-1.13,-1.8,-1.41,-1.08
"FFCSVCGHEFTQKGNLLRHIKL [46F_47F_49S_50V_52G_53H_54E_55F_67L_, Q9UKT9]",-2.81,-3.34,-3.2,-2.56
"FCCPICGAMFTQKGNLLRHIKL [46F_47C_49P_50I_52G_53A_54M_55F_67L_, Q9UKT9]",1.6,1.26,2.22,1.23
"FSCNQCGHTFTQKGNLLRHIKL [46F_47S_49N_50Q_52G_53H_54T_55F_67L_, Q9UKT9]",-2.44,-2.51,-2.85,-2.59
"FMCNVCGADFTQKGNLLRHIKL [46F_47M_49N_50V_52G_53A_54D_55F_67L_, Q9UKT9]",-2.78,-2.8,1.31,-1.76
"LYCPICGFICTQKGNLLRHIKL [46L_47Y_49P_50I_52G_53F_54I_55C_67L_, Q9UKT9]",2.94,2.9,1.98,0.937
"FSCNVCGAPFTQKGNLLRHIKL [46F_47S_49N_50V_52G_53A_54P_55F_67L_, Q9UKT9]",0.819,0.453,-0.105,0.146
"FSCEICGAGFTQKGNLLRHIKL [46F_47S_49E_50I_52G_53A_54G_55F_67L_, Q9UKT9]",3.39,1.57,1.23,0.613
"FMCEICGAGFTQKGNLLRHIKL [46F_47M_49E_50I_52G_53A_54G_55F_67L_, Q9UKT9]",2.81,1.95,2.73,1.31
"FVCEICGAGFTQKGNLLRHIKL [46F_47V_49E_50I_52G_53A_54G_55F_67L_, Q9UKT9]",1.53,3.07,1.92,3.23
"FKCEICGAGFTQKGNLLRHIKL [46F_47K_49E_50I_52G_53A_54G_55F_67L_, Q9UKT9]",2.69,-0.466,-0.772,0.328
"FCCEICGAGFTQKGNLLRHIKL [46F_47C_49E_50I_52G_53A_54G_55F_67L_, Q9UKT9]",3.68,2.09,1.63,1.42
"FICPICGRGFTQKGNLLRHIKL [46F_47I_49P_50I_52G_53R_54G_55F_67L_, Q9UKT9]",-2.06,-1.04,-0.776,0.0621
"FTCPICGHHFTQKGNLLRHIKL [46F_47T_49P_50I_52G_53H_54H_55F_67L_, Q9UKT9]",-2.5,-2.32,-1.56,-1.14
"FTCEQCGAKFTQKGNLLRHIKL [46F_47T_49E_50Q_52G_53A_54K_55F_67L_, Q9UKT9]",-1.64,-1.04,-1.94,0.449
"FVCPVCGAVFTQKGNLLRHIKL [46F_47V_49P_50V_52G_53A_54V_55F_67L_, Q9UKT9]",-0.832,1.08,1.95,1.7
"FQCPQCGAVFTQKGNLLRHIKL [46F_47Q_49P_50Q_52G_53A_54V_55F_67L_, Q9UKT9]",-1.53,0.725,0.715,3.42
"FSCPVCGAVFTQKGNLLRHIKL [46F_47S_49P_50V_52G_53A_54V_55F_67L_, Q9UKT9]",1.86,1.28,2.79,1.39
"FVCPQCGAVFTQKGNLLRHIKL [46F_47V_49P_50Q_52G_53A_54V_55F_67L_, Q9UKT9]",-2.28,-1.6,0.556,-0.724
"FFCPQCGAVFTQKGNLLRHIKL [46F_47F_49P_50Q_52G_53A_54V_55F_67L_, Q9UKT9]",0.252,0.896,0.248,-0.636
"FYCNICGAVFTQKGNLLRHIKL [46F_47Y_49N_50I_52G_53A_54V_55F_67L_, Q9UKT9]",1.85,2.59,1.47,-0.489
"FDCPVCGAVFTQKGNLLRHIKL [46F_47D_49P_50V_52G_53A_54V_55F_67L_, Q9UKT9]",0.0323,-0.349,1.32,1.15
"FMCPVCGAVFTQKGNLLRHIKL [46F_47M_49P_50V_52G_53A_54V_55F_67L_, Q9UKT9]",-1.41,-0.169,1.97,1.09
"FGCPVCGAVFTQKGNLLRHIKL [46F_47G_49P_50V_52G_53A_54V_55F_67L_, Q9UKT9]",3.56,2.4,2.72,1.15
"FQCNICGAVFTQKGNLLRHIKL [46F_47Q_49N_50I_52G_53A_54V_55F_67L_, Q9UKT9]",-1.01,2.01,1.99,3.47
"FKCNICGAVFTQKGNLLRHIKL [46F_47K_49N_50I_52G_53A_54V_55F_67L_, Q9UKT9]",-2.43,-2.68,-2.59,-1.81
"FQCPVCGAVFTQKGNLLRHIKL [46F_47Q_49P_50V_52G_53A_54V_55F_67L_, Q9UKT9]",-0.23,3.11,2.75,3.75
